Results published in PubChem BioAssay (NCATS).
Results filed as inconclusive are left out. The source made the active and inactive calls. Unless noted, calls come from the whole dose curve; as a rule, active = well fitted curve in the direction sought with a large enough effect; inconclusive = small, poorly fitted or top-dose-only effect, or another doubt; inactive = no such curve, though single readings can be large; an effect the other way counts as inactive or inconclusive.

Legend:
[1] = qHTS Assay for Lipid Storage Modulators (AID 1519; calls by dose curve; note: potency is the fitted concentration of half-maximal effect; for activity change, negative = inhibition: % is set by controls: 0 for no effect and ±100 for the full control effect); settings: Drosophila S3 cells, BODIPY lipid droplet/cell ratio, laser cytometry, cells loaded with oleic acid
How it was run: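 Cells seeded at 5,000 per well were treated with compounds over a concentration series and loaded with oleic acid (400 uM, as added). Lipid droplet fluorescence (488 nm excitation, 500-530 nm channel) was read by laser-scanning cytometry and normalized to 20 uM Triacsin C.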

[2] = biological target: ATP-dependent 6-phosphofructokinase (Trypanosoma brucei brucei) (UniProt O15648); experiment: qHTS Assay to Find Inhibitors of T. brucei phosphofructokinase: hit validation (AID 492961);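 note: luminescence reports ADP formed as PFK phosphorylates fructose-6-phosphate with ATP; % is set by controls: 0 for no effect and ±100 for the full control effect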; settings: T. brucei PFK, ADP-Glo luminescence; series mostly up to 24.3 µM
How it was run: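 Compounds titrated; %activity normalized to 0x and 1x enzyme controls, curve-fitted. Readout: ADP-Glo luminescence after 45 min room-temperature reaction of 1.25 nM PFK, 0.1 mM ATP, 0.5 mM F6P, pH 8.0.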

[3] = biological target: Ubiquitin carboxyl-terminal hydrolase 1 (Homo sapiens) (UniProt O94782); experiment: Inhibitors of USP1/UAF1: Pilot qHTS (AID 504865); settings: purified USP1/UAF1, Ub-rhodamine cleavage fluorescence; series mostly up to 114 µM; note: nearly all actives have a fitted effect of over 35% in size; note: potency is the fitted concentration of half-maximal effect;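 for activity change, negative = inhibition: rhodamine fluorescence freed from ubiquitin-rhodamine substrate followed over time; top concentration of the series differs between compounds; % is set by controls: 0 for no effect and ±100 for the full control effect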
How it was run: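 1nM USP1/UAF1 + cpd, 15 min RT; start w/ Ub-Rho 150nM final; kinetic FL 480/540 nm, 6 reads q60 s. Buffer 50mM HEPES pH 7.8, 0.5mM EDTA, 1mM TCEP, 0.01% Tween-20, 0.1 mg/ml BSA.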

[4] = biological target: Luciferin 4-monooxygenase (Photinus pyralis) (UniProt P08659); experiment: Biochemical firefly luciferase enzyme assay for NPC (AID 624030); note: nearly all actives have a fitted effect of over 70% in size; note: potency is the fitted concentration of half-maximal effect;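 for activity change, negative = inhibition: purified P. pyralis luciferase at 10 nM with luciferin and ATP substrate; 0% = DMSO and -100% = full luciferase inhibition by PTC124 control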; settings: purified P. pyralis luciferase, luminescence, 5 min; series mostly up to 24.9 µM
How it was run: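 Purified P. pyralis luciferase at 10 nM in 50 mM Tris Acetate (final), luminescence read within 5 minutes of enzyme addition to compounds. Activity normalised to PTC124 versus DMSO; concentration-response curves classed by r2, magnitude and activity.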

[5] = qHTS profiling for inhibitors of Plasmodium falciparum proliferation (AID 504749); note: nearly all actives have a fitted effect of over 60% in size; note: potency is the fitted concentration of half-maximal effect;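 for activity, negative = inhibition: 0% = DMSO vehicle and full inhibition = artemisinin control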; settings: P. falciparum in erythrocytes, SYBR Green DNA, 72 h
How it was run: (§1)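 SYBR Green fluorescence (ex 485 nm, em 535 nm) reports parasite DNA after 72 h compound exposure of infected red cells at 0.3% parasitemia, 2.5% hematocrit; signal normalized to 0.29 uM artemisinin and vehicle wells.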

[6] = test system: 3D7; experiment: as above; settings: P. falciparum in erythrocytes, SYBR Green DNA, 72 h; series mostly up to 12.8 µM
How it was run: as §1

[7] = test system: AS120; experiment: as above; settings: P. falciparum in erythrocytes, SYBR Green DNA, 72 h; series mostly up to 12.8 µM
How it was run: as §1

[8] = test system: C2A; experiment: as above; settings: P. falciparum in erythrocytes, SYBR Green DNA, 72 h; series mostly up to 12.8 µM
How it was run: as §1

[9] = test system: CP185; experiment: as above; settings: P. falciparum in erythrocytes, SYBR Green DNA, 72 h; series mostly up to 12.8 µM
How it was run: as §1

[10] = test system: CP192; experiment: as above; settings: P. falciparum in erythrocytes, SYBR Green DNA, 72 h; series mostly up to 12.8 µM
How it was run: as §1

[11] = test system: CP217; experiment: as above; settings: P. falciparum in erythrocytes, SYBR Green DNA, 72 h; series mostly up to 12.8 µM
How it was run: as §1

[12] = test system: CP238; experiment: as above; settings: P. falciparum in erythrocytes, SYBR Green DNA, 72 h; series mostly up to 12.8 µM
How it was run: as §1

[13] = test system: CP247; experiment: as above; settings: P. falciparum in erythrocytes, SYBR Green DNA, 72 h; series mostly up to 12.8 µM
How it was run: as §1

[14] = test system: CP250; experiment: as above; settings: P. falciparum in erythrocytes, SYBR Green DNA, 72 h; series mostly up to 12.8 µM
How it was run: as §1

[15] = test system: CP262; experiment: as above; settings: P. falciparum in erythrocytes, SYBR Green DNA, 72 h; series mostly up to 12.8 µM
How it was run: as §1

[16] = test system: FAB9; experiment: as above; settings: P. falciparum in erythrocytes, SYBR Green DNA, 72 h; series mostly up to 12.8 µM
How it was run: as §1

[17] = test system: SC27B; experiment: as above; settings: P. falciparum in erythrocytes, SYBR Green DNA, 72 h; series mostly up to 12.8 µM
How it was run: as §1

[18] = test system: CP191; experiment: as above; settings: P. falciparum in erythrocytes, SYBR Green DNA, 72 h; series mostly up to 12.8 µM
How it was run: as §1

[19] = test system: HB3; experiment: as above; settings: P. falciparum in erythrocytes, SYBR Green DNA, 72 h; series mostly up to 12.8 µM
How it was run: as §1

[20] = test system: ECU; experiment: as above; settings: P. falciparum in erythrocytes, SYBR Green DNA, 72 h; series mostly up to 12.8 µM
How it was run: as §1

[21] = measured here: cell count channel max response
[22] = measured here: lipid channel max response
[23] = at 12.8 µM (top of the series), parasite line A
[24] = at 12.8 µM (top of the series), parasite line B

Sequence of Luciferin 4-monooxygenase (Photinus pyralis) (P08659 whole entry, looked up): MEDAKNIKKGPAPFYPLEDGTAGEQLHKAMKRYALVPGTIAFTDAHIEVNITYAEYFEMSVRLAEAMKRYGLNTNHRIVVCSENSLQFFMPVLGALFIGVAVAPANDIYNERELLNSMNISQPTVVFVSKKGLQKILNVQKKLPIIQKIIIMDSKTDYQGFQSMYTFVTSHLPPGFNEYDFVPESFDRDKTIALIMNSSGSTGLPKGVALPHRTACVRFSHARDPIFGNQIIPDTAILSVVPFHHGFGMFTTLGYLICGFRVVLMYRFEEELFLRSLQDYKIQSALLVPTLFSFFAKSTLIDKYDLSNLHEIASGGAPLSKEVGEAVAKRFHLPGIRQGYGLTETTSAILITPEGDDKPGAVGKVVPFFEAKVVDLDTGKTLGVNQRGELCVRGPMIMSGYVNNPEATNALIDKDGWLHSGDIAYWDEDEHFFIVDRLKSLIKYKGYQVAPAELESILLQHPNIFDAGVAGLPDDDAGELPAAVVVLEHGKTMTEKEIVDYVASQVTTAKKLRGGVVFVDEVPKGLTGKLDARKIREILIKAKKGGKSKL
Sequence of ATP-dependent 6-phosphofructokinase (Trypanosoma brucei brucei) (O15648 whole entry, looked up): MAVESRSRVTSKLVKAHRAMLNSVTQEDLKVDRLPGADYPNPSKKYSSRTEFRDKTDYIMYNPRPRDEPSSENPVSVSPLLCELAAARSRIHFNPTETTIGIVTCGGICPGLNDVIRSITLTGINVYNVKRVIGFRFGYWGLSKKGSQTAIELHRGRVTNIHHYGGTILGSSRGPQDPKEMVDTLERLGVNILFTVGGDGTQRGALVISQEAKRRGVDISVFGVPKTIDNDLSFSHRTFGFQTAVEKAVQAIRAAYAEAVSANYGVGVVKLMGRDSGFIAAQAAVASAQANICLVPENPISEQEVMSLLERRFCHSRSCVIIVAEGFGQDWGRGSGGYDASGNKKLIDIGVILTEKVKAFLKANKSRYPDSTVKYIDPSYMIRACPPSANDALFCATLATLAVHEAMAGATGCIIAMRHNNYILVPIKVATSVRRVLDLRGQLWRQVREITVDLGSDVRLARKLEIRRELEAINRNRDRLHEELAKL
Sequence of Ubiquitin carboxyl-terminal hydrolase 1 (Homo sapiens) (O94782 whole entry, looked up): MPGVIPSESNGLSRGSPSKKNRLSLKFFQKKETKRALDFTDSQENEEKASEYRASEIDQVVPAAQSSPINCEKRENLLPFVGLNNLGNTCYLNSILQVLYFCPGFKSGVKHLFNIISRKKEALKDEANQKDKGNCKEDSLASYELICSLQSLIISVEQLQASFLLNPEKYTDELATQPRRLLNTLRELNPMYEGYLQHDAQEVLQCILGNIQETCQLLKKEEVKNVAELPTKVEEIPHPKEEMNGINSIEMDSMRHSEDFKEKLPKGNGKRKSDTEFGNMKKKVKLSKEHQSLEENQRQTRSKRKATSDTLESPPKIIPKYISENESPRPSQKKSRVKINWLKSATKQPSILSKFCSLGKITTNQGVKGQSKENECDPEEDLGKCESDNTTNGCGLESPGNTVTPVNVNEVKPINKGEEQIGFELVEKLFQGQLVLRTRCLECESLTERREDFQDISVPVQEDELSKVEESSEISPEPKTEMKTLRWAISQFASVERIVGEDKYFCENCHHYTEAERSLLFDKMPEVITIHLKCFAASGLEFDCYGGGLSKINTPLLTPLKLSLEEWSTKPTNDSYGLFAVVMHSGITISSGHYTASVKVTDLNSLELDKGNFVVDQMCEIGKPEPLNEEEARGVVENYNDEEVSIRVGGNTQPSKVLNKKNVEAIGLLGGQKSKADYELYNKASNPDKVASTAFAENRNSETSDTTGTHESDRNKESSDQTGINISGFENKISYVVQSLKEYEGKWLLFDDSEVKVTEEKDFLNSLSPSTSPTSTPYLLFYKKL

CN(C)CCn1nnnc1SCC1=C(C(=O)O)N2C(=O)[C@@H](NC(=O)Cc3csc(N)n3)[C@@H]2SC1
-8.06%: max response [1, 21]
inactive: activity change, negative = inhibition ([1]; at 25.7 µM (top of the series)) -0.351% | outcome [2] | Potency [3] | Potency [4] | activity, negative = inhibition [5, 23] 0.61% | activity, negative = inhibition [5, 24] 1.06% | Potency [6] | Potency [7] | Potency [8] | Potency [9] | Potency [10] | Potency [11] | Potency [12] | Potency [13] | Potency [14] | Potency [15] | Potency [16] | Potency [17]
-8.86%: max response [1, 22]

CS(=O)(=O)c1ccc([C@H](O)[C@H](CO)NC(=O)C(Cl)Cl)cc1
inactive: activity change, negative = inhibition ([1]; at 25.7 µM (top of the series)) -0.717% | outcome [2] | Potency [3] | Potency [4] | activity, negative = inhibition [5, 23] -20.3% | activity, negative = inhibition [5, 24] -19.1% | Potency [6] | Potency [7] | Potency [8] | Potency [18] | Potency [10] | Potency [11] | Potency [12] | Potency [13] | Potency [14] | Potency [16] | Potency [19] | Potency [17]
5.27%: max response [1, 22]
3.5%: max response [1, 21]

O=C(O)[C@@H]1[C@@H]2C[C@H]3c4[nH]c5ccccc5c4CCN3C[C@@H]2CC[C@@H]1O
active: Potency [3] 28200 nM
-6.11%: max response [1, 22]
-6.3%: max response [1, 21]
inactive: activity change, negative = inhibition ([1]; at 25.7 µM (top of the series)) 0.95% | outcome [2] | Potency [4] | Potency [6] | Potency [14] | Potency [19] | Potency [17]

C[C@@H](C(=O)O)c1ccc(C(=O)c2ccccc2)s1
active: Potency [4] 4890 nM
1.62%: max response [1, 21]
inactive: activity change, negative = inhibition ([1]; at 25.7 µM (top of the series)) -0.119% | outcome [2] | Potency [3] | activity, negative = inhibition [5, 23] 5.2% | activity, negative = inhibition [5, 24] 16.9% | Potency [6] | Potency [7] | Potency [8] | Potency [9] | Potency [18] | Potency [10] | Potency [11] | Potency [12] | Potency [13] | Potency [14] | Potency [15] | Potency [20] | Potency [16] | Potency [19] | Potency [17]
2.32%: max response [1, 22]

C[C@@H]1O[C@H](O[C@@H]2[C@H](C)O[C@H](O[C@@H]3[C@H](C)O[C@H](O[C@H]4CC[C@]5(C)[C@@H](CC[C@@H]6[C@H]5C[C@@H](O)[C@]5(C)[C@@H](C7=CC(=O)OC7)CC[C@]65O)C4)C[C@@H]3O)C[C@@H]2O)C[C@H](O)[C@@H]1O
1.22%: max response [1, 22]
inactive: activity change, negative = inhibition ([1]; at 25.7 µM (top of the series)) 0.916% | Potency [3]
2.04%: max response [1, 21]

O=C(Nc1ccccc1)OC[C@H](CN1CCCCC1)OC(=O)Nc1ccccc1
inactive: activity change, negative = inhibition ([1]; at 25.7 µM (top of the series)) -4.16% | outcome [2] | Potency [4] | activity, negative = inhibition [5, 23] -1.15% | activity, negative = inhibition [5, 24] -2.24% | Potency [6] | Potency [7] | Potency [8] | Potency [9] | Potency [18] | Potency [10] | Potency [11] | Potency [12] | Potency [13] | Potency [14] | Potency [15] | Potency [20] | Potency [16] | Potency [19] | Potency [17]
-11%: max response [1, 22]
-5.88%: max response [1, 21]

Cc1cc2ccc(=O)oc2cc1OC[C@@H](O)C(C)(C)O
13%: max response [1, 21]
21.2%: max response [1, 22]
inactive: activity change, negative = inhibition ([1]; at 57.5 µM (top of the series)) 5.47%

CNC[C@H](O)[C@H](O)[C@H](O)[C@H](O)CO
-14.3%: max response [1, 22]
inactive: activity change, negative = inhibition ([1]; at 25.7 µM (top of the series)) -1.7% | Potency [3]
-11%: max response [1, 21]

C[C@@H]1O[C@H](O[C@@H]2\C=C/C=C\C=C/C=C\C[C@H](C)OC(=O)/C=C\[C@H]3O[C@@H]3C[C@H](O)C[C@]3(O)C[C@@H](O)[C@@H](C(=O)O)[C@H](C2)O3)[C@@H](O)[C@H](N)[C@@H]1O (stereo in doubt)
0.155%: max response [1, 22]
-4.86%: max response [1, 21]
inactive: activity change, negative = inhibition ([1]; at 25.7 µM (top of the series)) 2.21% | outcome [2] | Potency [3] | Potency [4] | activity, negative = inhibition ([5]; at 28.7 µM (top of the series), parasite line A) 9.05% | activity, negative = inhibition ([5]; at 28.7 µM (top of the series), parasite line B) 8% | Potency [6] | Potency [7] | Potency [8] | Potency [9] | Potency [18] | Potency [10] | Potency [11] | Potency [12] | Potency [13] | Potency [14] | Potency [15] | Potency [20] | Potency [16] | Potency [19] | Potency [17]

COc1cc(N[C@@H](C)CCCN)c2ncccc2c1
-2.77%: max response [1, 22]
-0.938%: max response [1, 21]
inactive: activity change, negative = inhibition ([1]; at 25.7 µM (top of the series)) -1.31% | outcome [2] | Potency [4]
active: Potency [3] 3980 nM | Potency ([5]; parasite line A) 1580 nM | Potency ([5]; parasite line B) 2820 nM | Potency [6] 1780 nM | Potency [7] 794 nM | Potency [8] 2820 nM | Potency [9] 2000 nM | Potency [18] 1000 nM | Potency [10] 2560 nM | Potency [11] 1120 nM | Potency [12] 2240 nM | Potency [13] 3550 nM | Potency [14] 1260 nM | Potency [15] 1280 nM | Potency [20] 1000 nM | Potency [16] 891 nM | Potency [19] 2240 nM | Potency [17] 2000 nM

CC[C@H](C(=O)[C@H](C)[C@H](O)[C@H](C)CCc1ccc(C)c(O)c1C(=O)O)[C@H]1O[C@](CC)([C@@H]2CC[C@@](O)(CC)[C@H](C)O2)C[C@H]1C
active: Potency [1] 14100 nM
-85.1%: max response [1, 22]
-26.4%: max response [1, 21]

C[C@@](N)(C(=O)O)c1cccc(CC(=O)O)c1
3.55%: max response [1, 22]
1.61%: max response [1, 21]
inactive: activity change, negative = inhibition ([1]; at 57.5 µM (top of the series)) 1.75% | Potency [3]

Cc1ncc([N+](=O)[O-])n1C[C@H](O)CCl
inactive: activity change, negative = inhibition ([1]; at 25.7 µM (top of the series)) -1.27% | outcome [2] | Potency [3] | Potency [4] | activity, negative = inhibition [5, 23] 1% | activity, negative = inhibition [5, 24] 10.5% | Potency [6] | Potency [7] | Potency [8] | Potency [9] | Potency [18] | Potency [10] | Potency [11] | Potency [12] | Potency [13] | Potency [14] | Potency [15] | Potency [20] | Potency [16] | Potency [19] | Potency [17]
8.08%: max response [1, 21]
6.22%: max response [1, 22]

CC(=O)S[C@H]1CC2=CC(=O)CC[C@@]2(C)[C@H]2CC[C@@]3(C)[C@H](CC[C@]34CCC(=O)O4)[C@@H]12
inactive: activity change, negative = inhibition ([1]; at 25.7 µM (top of the series)) -7.24% | Potency [3]
-20.4%: max response [1, 21] | max response [1, 22]
